Pf growth 48h = P. falciparum growth inhibition at 48 hours (one generation) | actives 5.9% (n = 310,000) | P. falciparum luciferase growth in erythrocytes, 48 h | AID 504832 | Potency, µM (titrated, usually from 28.7 µM), inactives show top-dose activity change, negative = inhibition, most hits filed as inhibitors; note: potency is the fitted concentration of half-maximal effect; % is set by controls: 0 for no effect and ±100 for the full control effect
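A one-generation exposure of luciferase-tagged malaria parasites in RPMI 1640/Albumax erythrocyte culture, 37 C and 5% CO2. Inhibition is inferred from decreased luminescence after adding detection reagent.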
CHX counter = affects cycloheximide protein synthesis inhibition readout, counter-screen. max response, %. AID 2314. actives 12% (n = 300,000). cell reporter, cycloheximide protein synthesis inhibition counterscreen; in the data active = max response mostly above about 13%, no sharp cut-off; inactive = mostly below about 14%; note: read at 38.3 µM for the half of the compounds with a filed dose; 0% is about no effect
AMA1 RON2 block = AMA1-RON2 (P. falciparum) interaction inhibition | Potency, µM (series often up to 58.2 µM), without a hit: top-dose activity change, negative = inhibition, most hits filed as inhibitors | actives 0.2% (n = 360,000) | AlphaScreen AMA1-biotinylated RON2 peptide binding;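 note: potency is the fitted concentration of half-maximal effect; 0% = vehicle wells and -100% = peptide control; nearly all actives have a fitted effect of over 45% in size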
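AMA1 (3D7) with his tag at 25 nM final met compounds first, then biotinylated RON2 peptide at 25 nM; detection used donor plus acceptor beads, 10 µg/mL apiece, read by AlphaScreen after 30 min at room temperature.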
Shiga toxin inh = blocks Shiga toxin action in Vero cells; Vero cells, Shiga toxin protein synthesis inhibition reporter; inhibition, % at 38.7 µM; actives 9.2% (n = 290,000); in the data active = inhibition mostly above about 28%, no sharp cut-off; inactive = mostly below about 43%; note: 0% is about no effect
Pf growth 96h = P. falciparum growth inhibition at 96 hours | P. falciparum luciferase reporter growth, 96 h | Potency, µM (top dose mostly 28.7 µM), for inactives: top-dose activity change, negative = inhibition, most hits filed as inhibitors | actives 6.9% (n = 320,000) | AID 504834; note: potency is the fitted concentration of half-maximal effect; % is set by controls: 0 for no effect and ±100 for the full control effect
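Infected RBCs, 2% Hct / 0.05% parasitemia final; luciferase-reporter P. falciparum; cpd 96 h, 37 C, 5% CO2; luciferase detection reagent; luminescence.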
HCV inh = HCV inhibition; Huh7.5.1 HCVcc-Cre infection, luciferase reporter, 44 h; Potency, µM (series often up to 41.8 µM), for the others: at the highest dose activity change, negative = inhibition, usual class: inhibitors; actives 3.4% (n = 340,000); AID 651820; note: potency is the fitted concentration of half-maximal effect; % is set by controls: 0 for no effect and ±100 for the full control effect
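Infectious HCVcc-Cre (~0.5 moi) was added to cells just after compound, with cells seeded 4 h earlier at 1,000 per well. Luciferase activity after 44 h culture reported infection; substrate was incubated 15 min at room temperature before reading.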
An asterisk follows results filed as active; i = inactive; ? = inconclusive; . = no result given. Only some compounds are listed: those with a hit (about 21% of all), similar ones and a draw of the others. Unless noted, calls come from the whole dose curve; as a rule, active = well fitted curve in the direction sought with a large enough effect; inconclusive = small, poorly fitted or top-dose-only effect, or another doubt; inactive = no such curve, though single readings can be large; an effect the other way counts as inactive or inconclusive.

SMILES	Pf growth 48h	CHX counter	AMA1 RON2 block	Shiga toxin inh	Pf growth 96h	HCV inh
COc1cc(-n2c(N)c(C(=O)NCc3ccco3)c3nc4ccccc4nc32)cc(OC)c1OC	12µM*	-2	19%	-14	13µM*	-22%
CCC(C)(C(=O)NC1CCCCC1)N(Cc1cccs1)C(=O)c1ccccn1 (stereo not given)	-11%	-1	-8%	2	?	-13%
Cn1nc(C(=O)Nc2ccccc2N2CCCC2)c2ccccc2c1=O	?	0	-16%	-7	84%	11µM*
COc1ccc(NC(=O)c2ccc(S(=O)(=O)NCc3cccnc3)cc2)cc1	-11%	9.5*	5%	31	17%	?
Nc1c2c(nc3sc4c(c13)CCCC4)CCCC2	?	26*	-20%	107*	133%	?
COC(=O)c1sccc1NC(=O)Nc1ccc(F)cc1F	-2%	10	10%	-8	12µM*	19%
Cn1c(NC(=O)c2ccccc2NC(=O)C(C)(C)C)nc2ccccc21	?	-1	126%	13	?	7.1µM*
Cc1ccc2ncnc(NCCCN3CCOCC3)c2c1	?	0	-2%	-5	?	-1%
O=C(CCn1c(=O)oc2ccccc21)NCc1ccc2c(c1)OCO2	15%	-1	-4%	-10	0%	-11%
CC(=O)O[C@H]1C(=O)[C@@]2(C)C([C@H](OC(=O)c3ccccc3)[C@]3(O)C[C@H](OC(=O)[C@H](O)[C@@H](NC(=O)Cc4ccccc4)c4ccccc4)C(C)=C1C3(C)C)[C@]1(OC(C)=O)CO[C@@H]1C[C@@H]2O (stereo not given in full)	3.7µM*	-1	-4%	14	0.74µM*	?
Nc1nc2c(s1)CCCCCCCCCC2	-18%	-1	-14%	2	?	13%
CCCCOC(=O)Nc1nc2ccccc2s1	362%	26*	-1%	69*	98%	13%
Cc1cc(OCC(=O)Nc2cc(C)nn2-c2ccccn2)c2c3c(c(=O)oc2c1)CCC3	6%	-2	.	-13	147%	.
Cc1cccc(C(=O)C2CCN(S(=O)(=O)c3cccc(C(=O)O)c3)CC2)c1	-15%	-8	-2%	-2	16%	4%
CCOc1ccc(Cl)cc1CSc1n[nH]c(C)n1	?	-1	0%	1	64%	?
COc1ccc(NC(=S)N2CCN(Cc3ccccc3)CC2)cc1	28%	13	-7%	26	?	5%
CC(C)(C)c1cc(NC(=O)Nc2ccc(Br)cc2Cl)no1	-27%	16*	2%	61*	13µM*	-27%
Cc1ccc2c(c1)C1CN(C)CCC1N2S(=O)(=O)c1cc(C(F)(F)F)ccc1Cl (stereo not given)	9.3µM*	.	-8%	.	-120%	?
Cc1cc(=O)n2ccsc2n1	18%	-1	-20%	-10	13µM*	33%
c1ccc(CN2CCN(Cc3ccc4ccccc4c3)CC2)cc1	?	8	?	15	0.93µM*	1%
O=C(Nc1ccccc1)Nc1ccc2ocnc2c1	i	42*	-13%	67*	420%	33%
COC(=O)C1=C(c2ccc(-c3ccccc3)c(F)c2)C[C@@H]2CC[C@H]1N2C(=O)NC1Cc2ccccc2C1	9.3µM*	.	-7%	.	?	?
Cc1ccc(S(=O)(=O)Nc2c(O)c3ccccc3oc2=O)cc1	9%	6	-13%	-7	-18%	7%
N#C/C(=C\c1cccc(O)c1)C(=O)Nc1ccc2c(c1)OCCO2	?	60*	-10%	83*	-22%	5%
Cc1ccc(S(=O)(=O)N2C[C@]3(O)C[C@@H]4C(=O)N(c5ccccc5)C(=O)[C@@H]4C[C@]3(OC(=O)Nc3c(C)noc3C)C2)cc1	.	.	4%	.	.	.
SMILES	Pf growth 48h	CHX counter	AMA1 RON2 block	Shiga toxin inh	Pf growth 96h	HCV inh
C=CCn1cnc2c(nnn2-c2ccc(OC)c(OC)c2)c1=O	22%	-1	10%	-5	37%	3%
CCOC(=O)C1CCN(Cc2cccc(OC)c2)CC1	.	-3	-22%	-9	9%	23%
COC(=O)C1=C(c2ccc3ccccc3c2)C[C@@H]2CC[C@H]1N2C(=O)NC1CC1	?	.	2%	.	?	-3%
O=C(Oc1cc2oc(=O)c3c(c2cc1Cl)CCCC3)c1cccs1	20%	-2	-15%	-8	?	-3%
CCS(=O)(=O)N1CCN(c2ccc(C(=O)NC34CC5CC(CC(C5)C3)C4)cc2[N+](=O)[O-])CC1	5.9µM*	-2	7%	-3	5.9µM*	33%
COc1ccc(-c2nn(C)c(=O)c3ccccc23)cc1NC(=O)Cn1nc(C)c2ccccc2c1=O	10µM*	1	0%	21	8%	?
CC(=O)[C@]1(O)Cc2c(O)c3c(c(O)c2[C@@H](O[C@H]2C[C@H](N)[C@H](O)[C@H](C)O2)C1)C(=O)c1ccccc1C3=O	3.8µM*	.	-2%	.	2.7µM*	11µM*
O=[N+]([O-])c1ccccc1/C=C/C=N/N1CCCCC1	288%	66*	10µM*	63*	160%	-9%
Cc1ccccc1Cn1c(CN2CCc3ccccc3C2)nc2c1c(=O)n(C)c(=O)n2C	13µM*	-5	-9%	-9	?	?
Cc1ccccc1-c1noc(-c2ccccc2C(=O)O)n1	24%	15*	-11%	39	34%	19%
COC1=CC(=O)OC(c2ccccc2C(F)(F)F)C1 (stereo not given)	.	.	-6%	.	.	.
Fc1cc(Cl)c(OCc2noc(-c3ccsc3)n2)c(Cl)c1	292%	21*	-1%	35*	74%	-10%
Cc1csc(CNC(=O)C2CCC(=O)N(CCc3cccc(F)c3)C2)n1 (stereo not given)	-2%	-5	12%	-3	-19%	.
CC(=O)Nc1ccc2nc(NC(=O)CCc3ccccc3)sc2c1	?	27*	-2%	56*	?	-13%
